The campaign covered roughly 410,000 compounds. About 18,000 (4.4%) were called active. Not shown: some 7% with an inconclusive outcome. The sample as a whole holds a higher share of actives than the screen did. A number with no mark means an inactive call. No stated cut-off is given here; in the data, active means activity change below about -60%; inconclusive means no clear call, values can overlap the other calls; inactive means above about -39%.
On the % scale 0 is the no-effect control and ±100 the full control effect.

The test in a line: qHTS Assay for inhibitors of the human cytomegalovirus (HCMV). The settings on record: HFF cells, HCMV-luciferase reporter, 72 h; at 57.5 µM; active compounds read low. The essentials: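 Cell-based, HFFs, 1000 cells/well, 16 h 37C; cpds in DMSO + HCMV-luc, MOI 1 PFU/cell; 72 h 37C; OneGlo luminescence after 5 min RT; norm. to buffer vs Salinomycin 10uM.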
Background: Quantitative high-throughput screening tests each substance at several concentrations.
On to `COc1ccccc1-c1ccnc2[nH]n(-c3ccccc3)c(=O)c12`, for which the activity change, negative = inhibition was -8.55%. As to `O=C(NCCC1CCCCN1S(=O)(=O)c1ccc(F)cc1)C(=O)NC1CC1` (configuration not stated), the activity change, negative = inhibition was -34%. For `CCN(C(=O)CN1CCN(Cc2ccccc2)CC1)c1c(N)n(Cc2ccccc2)c(=O)[nH]c1=O`, the activity change, negative = inhibition was 3.73%. For `CC(=O)Nc1cc(C(=O)NCc2ccc(F)cc2)ccc1Sc1ccc(F)cc1`, the activity change, negative = inhibition is -2.97%. As to `O=C(CN1CCN(c2ccc(Cl)cc2)CC1)NCc1cccs1`, the activity change, negative = inhibition was -26.2%. In the case of `CC1CCc2noc(NC(=O)c3ccc([N+](=O)[O-])cc3)c2C1` (configuration not stated) it was 26.6%.

Regarding `O=C(CN(c1ccc2c(c1)OCCO2)S(=O)(=O)c1ccccc1)Nc1ccc2c(c1)OCO2`, the activity change, negative = inhibition was -86.6% (active).

With `CNC(=O)/C(=C\C=C\c1ccccc1)NC(=O)c1ccc([N+](=O)[O-])cc1`, the activity change, negative = inhibition is 45.3%.

With `CC1=C(C(N)=O)C(c2ccc3c(c2)OCO3)n2nc(-c3cccc(C)c3)nc2N1` (configuration not stated), the activity change, negative = inhibition is 78%. As for `COc1ccc(OCC(=O)Nc2cc(C)c(Cl)cc2OC)c([N+](=O)[O-])c1`, the activity change, negative = inhibition was -64.3% (active). As for `Cc1ccccc1NC(=O)CN1C(=O)C(C)(C)c2ccccc21`, the activity change, negative = inhibition was -4.1%. In the case of `Brc1ccc(Nc2c3c(nc4ncnn24)CCC3)cc1` it was -30.4%; in that of `O=C1c2ccccc2C(Nc2ccc3c(c2)OCCO3)N1Cc1ccco1` (configuration not stated), -60.9% (active). Take `CCOc1ccc(N(CC)S(=O)(=O)N2CCCC(C(=O)Nc3ccc(C(C)=O)cc3)C2)cc1` (configuration not stated): the activity change, negative = inhibition is 11.4%. Then `CC1CCN(C(=O)c2cccc(S(=O)(=O)N3CCCc4ccccc43)c2)CC1`, with -31.3%. In the case of `Cc1ccc(Cl)cc1N(C)C(=O)C1CCCN(c2ncnc3onc(-c4ccc(F)cc4)c23)C1` (configuration not stated), the activity change, negative = inhibition is -73.3% (active). As to `Cc1[nH]c(N)nc(=S)c1CCCNc1ccccc1`, the activity change, negative = inhibition is -99.8% (active). `O=C(C1CC1)N1CCc2cc(Br)cc(S(=O)(=O)N3CCN(c4ccccc4F)CC3)c21`: the activity change, negative = inhibition is 6.64%. Regarding `CCCn1c(NCc2ccc(N(CC)CC)cc2)nc2ccccc21`, the activity change, negative = inhibition is -5.55%. In the case of `O=C(CN1CCSc2ccccc21)N1CCN(c2ccccc2)CC1` it was -1.62%; in that of `CCOC(=O)Cc1ccc(NC(=O)Nc2c[nH]c(=O)[nH]c2=O)cc1`, 8.88%; in that of `CCCC(O)(CCC)C(=O)NN(C(=O)CCl)c1cccc(C)c1`, -101% (active). In the case of `Cc1c(-c2nc(-c3ccc4c(c3)OCO4)no2)nnn1-c1ccc(Br)cc1F`, the activity change, negative = inhibition is -0.877%. In the case of `CCOc1ccccc1NC(=O)c1ccc2c(c1)CCN2S(=O)(=O)c1ccc(C)cc1`, the activity change, negative = inhibition is 18.6%. For `Cc1noc(/C=C/c2ccco2)c1S(=O)(=O)N1CCC(C(=O)Nc2ccc(Cl)cn2)CC1`, the activity change, negative = inhibition is -79.9% (active). As to `O=C(/C=C/c1ccccc1)N1CCN(Cc2cc(=O)n3nc(-c4ccccc4F)sc3n2)CC1`, the activity change, negative = inhibition is 34.4%. As to `Clc1ccc(CSc2nncn3c2cc2occc23)cc1`, the activity change, negative = inhibition was -20.2%. Then `COc1ccc(-c2cc(C(=O)N3CCN(c4ccc(F)cc4)CC3)no2)cc1`, with -76% (active). On to `Cc1ccc(NC(=O)c2oc3ccccc3c2NC(=O)Cc2cccs2)cc1`, for which the activity change, negative = inhibition is 14.9%. Take `CCc1cccc(NC(=O)c2cnc(N3CCOCC3)c3ccccc23)c1`: the activity change, negative = inhibition is 10.1%. Regarding `Clc1ccc2nc(-c3ccccc3)nc(C(Cl)Cl)c2c1`, the activity change, negative = inhibition was -78.3% (active). In the case of `COc1ccc(CCNC(=O)CCCCn2c(=O)c3ccccc3n(Cc3ccccc3C)c2=O)cc1OC`, the activity change, negative = inhibition was -31.9%. Take `COc1ccc(CNC(=O)C2=Cc3cccc(OC)c3OC2)cc1OC`: the activity change, negative = inhibition was -2.4%. Regarding `CCCc1c(C(=O)Nc2ccc(F)cc2)cnn1-c1ccccc1`, the activity change, negative = inhibition was 64.5%.

Take `COc1ccc(-c2nc3sc(CCNC(=O)C(C)(C)C)c(C)n3n2)cc1`: the activity change, negative = inhibition is -21.2%.

For the compound `COc1ccc(NC(=O)Cn2c(=O)cc(C)c3c(C)nn(-c4cccc(Cl)c4C)c32)cc1OC`, the activity change, negative = inhibition is -103% (active). Take `COc1cc2c(C(=O)N(C)c3cc(Cl)ccc3OC)cn(C)c(=O)c2cc1OC`: the activity change, negative = inhibition was -37.5%. On to `O=C1C(=O)N(c2ccccc2)c2ccccc21`, for which the activity change, negative = inhibition is 43.2%. Consider `CCN(C(=O)COC(=O)Cc1c(F)cccc1Cl)c1c(N)n(Cc2ccccc2)c(=O)[nH]c1=O`, for which the activity change, negative = inhibition is 2.58%.

Consider `Clc1ccc2c(c1)C1=C(C(c3ccncc3)O2)C(c2ccc(Br)cc2)n2ncnc2N1` (configuration not stated), for which the activity change, negative = inhibition is -78.3% (active).

As to `COc1ccc(NC(=O)CN2CCCN(Cc3ccccc3)S2(=O)=O)cc1`, the activity change, negative = inhibition was 0%. On to `CCOc1ccc(Br)cc1CSC(=N)N`, for which the activity change, negative = inhibition was -73.3% (active). In the case of `CCOC(=O)c1cc2c(n(-c3ccc(C)cc3)c1=O)CCCC2=O`, the activity change, negative = inhibition was -27.5%. In the case of `CCCC(=O)Nc1cc2nn(-c3ccccc3)nc2cc1C`, the activity change, negative = inhibition is 123%. For the compound `CCSc1ccccc1C(=O)Nc1ccc2c(c1)OCO2`, the activity change, negative = inhibition was 8.91%.

Regarding `COc1ccc(NC(=O)CSc2nnc(-c3nnn(-c4ccc(F)cc4)c3C)o2)cc1`, the activity change, negative = inhibition is 10.5%. Take `COc1ccc(C(=O)N2CCCC(C(=O)c3ccccc3OC)C2)cc1OC` (configuration not stated): the activity change, negative = inhibition was -10.3%. In the case of `CCOC(=O)c1scc(-c2ccc(C)cc2)c1S(=O)(=O)Nc1cc(C)ccc1C` it was -16.6%; in that of `Cc1ccc2c(=O)cc(C(=O)Nc3sc4c(c3C(=O)NCc3cccnc3)CCCC4)oc2c1`, -0.307%.

Regarding `CC(C)Oc1ccccc1C(=O)NC(CO)C(=O)O` (configuration not stated), the activity change, negative = inhibition is 0.22%. With `COc1ccc(C2N=C(N)N=C(N)N2c2ccccc2)cc1OC` (configuration not stated), the activity change, negative = inhibition was 14%. Turning to `Cc1cc(NS(=O)(=O)c2ccc3oc(=O)c4ncn(C)c4c3c2)ccc1Br`, the activity change, negative = inhibition is -24.9%. In the case of `C[C@@H]1CC2=C(C(=O)OC(C)(C)O2)[C@@H](C2CC2)O1` it was 7.2%.

Regarding `Cc1ccc(Cl)cc1NC(=O)/C(C#N)=C\c1cn(Cc2ccc(F)cc2)c2ccccc12`, the activity change, negative = inhibition was -6.14%. As for `Cc1nn(-c2ccccc2)c(C)c1NC(=O)COC(=O)Cc1ccccc1`, the activity change, negative = inhibition was -13%. Turning to `COCCN(CCOC)c1nc(N)c2c(N)nc3c(c2c1C#N)CC(=O)N3Cc1ccc(Cl)cc1`, the activity change, negative = inhibition is 30.8%. In the case of `CCCCN=C(N)/C(C(=O)OCC)=C(\O)c1ccc(OC)cc1` it was -26.4%; in that of `CCN1CCN(Cc2c(O)ccc3oc(C)c(C(=O)Nc4ccc(C)cc4C)c23)CC1`, -4.07%. `COc1cc(Cl)c(C)cc1NC(=O)CCc1nc2cccnc2n1Cc1cccs1`: the activity change, negative = inhibition was 11%. Regarding `Cc1cc(C)c2nc3nc(C)cc(C)c3c(N)c2c1`, the activity change, negative = inhibition was -100% (active). Then `Cc1ccc(C(CC(=O)O)Nc2nc(N3CCCCC3)nc(N3CCCCC3)n2)cc1` (configuration not stated), with -10.1%; and `Cc1ccc(CNC(=O)CCC(=O)N2Cc3ccccc3Oc3ncccc32)cc1`, with -2.66%. In the case of `CCc1ccccc1OCCSc1nc(-c2cccs2)nc2cc(=O)[nH]n12`, the activity change, negative = inhibition was -12.5%. In the case of `CCCCN(CC)C(=O)c1c[nH]c2ccc(S(=O)(=O)Nc3cccc(OC)c3)cc2c1=O`, the activity change, negative = inhibition is 7.97%. For `CC(=O)N1c2ccc(S(=O)(=O)N3CCCC(C(=O)Nc4cccc(Cl)c4)C3)cc2CC1C` (configuration not stated), the activity change, negative = inhibition was -62.5% (active).

Turning to `COc1ccc2cc(-c3nc(Cl)c4c5c(sc4n3)CC(C)CC5)c(=O)oc2c1` (configuration not stated), the activity change, negative = inhibition was -12.7%. `Cc1ccc(Cn2c(=O)n(-c3ccc(C)cc3)c(=O)c3c2c2cc(C)ccc2n3C)cc1`: the activity change, negative = inhibition was 5.49%. As to `COc1ccccc1NC(=O)C(=O)c1cc(C)n(-c2ccccc2F)c1C`, the activity change, negative = inhibition was -34.6%. `CCOC(=O)c1oc2c(CN3CCN(C)CC3)c(O)ccc2c(=O)c1-c1ccc(Br)cc1`: the activity change, negative = inhibition was -37.4%. Regarding `O=C(Cn1c(-c2cccs2)cc2ccccc21)NCCc1ccc(Cl)cc1`, the activity change, negative = inhibition is -112% (active). Then `O=C(OCc1nc2ccccc2[nH]1)C1CCCCC1`, with 4.12%. In the case of `CCCCNC(=O)c1nc(C2CCN(S(=O)(=O)c3ccc(F)c(F)c3)CC2)oc1-c1cccc(C(F)(F)F)c1` it was 6.36%; in that of `CCOC(=O)c1cccc(NC(=O)c2ccc(F)cc2F)c1`, 17.1%; in that of `CCS(=O)(=O)c1ccc2c(c1)N(S(=O)(=O)c1ccccc1)CC(C(=O)O)O2` (configuration not stated), 4.24%.

For the compound `CCOc1ccccc1NC(=O)CSc1ncc(S(=O)(=O)c2ccc(C(C)(C)C)cc2)c(=O)[nH]1`, the activity change, negative = inhibition is -2.52%. Take `O=C(CN1C(=O)c2ccccc2S1(=O)=O)N1CCc2ccccc21`: the activity change, negative = inhibition is -93.9% (active). In the case of `CN(C)C1=NC[C@H](Cc2ccccc2)N1CCc1ccc(F)cc1` it was -5.86%; in that of `CCOCCCNC(=O)c1c(NC(=O)Cc2coc3c(C)c(C)ccc23)sc2c1CCC2`, -19.7%; in that of `O=c1c2cccnc2n(Cc2cccc(F)c2)c(=O)n1Cc1ccccc1Cl`, -4.52%. Regarding `O=C1OCC2=C1C(c1ccc(Cl)cc1)c1cc3c(cc1O2)OCO3` (configuration not stated), the activity change, negative = inhibition is 37.6%. In the case of `CCOc1ccc(OCC)c(NC(=O)c2c(C)nn(-c3ccccc3)c2-n2cccc2)c1`, the activity change, negative = inhibition is -28.6%. For the compound `CC1CC(C)CN(C(=O)CSc2ccsc2[N+](=O)[O-])C1` (configuration not stated), the activity change, negative = inhibition was -70.8% (active). Then `COc1ccc(S(=O)(=O)c2c(Nc3ccc(C)cc3)sc(C(=O)c3ccc(C)cc3)c2N)cc1`, with -10.2%. As for `Cc1c(C(=O)N(C)C)sc2c1c(=O)n(-c1ccc(F)cc1)c(=O)n2CC(=O)N(C)c1ccccc1`, the activity change, negative = inhibition was 7.53%. As for `Cc1ccc(S(=O)(=O)c2c(Nc3cccc(Cl)c3)sc(C(=O)c3ccc4c(c3)OCO4)c2N)cc1`, the activity change, negative = inhibition is 9.79%.

For `COC(C(=O)NCc1ccccc1C)c1ccccc1` (configuration not stated), the activity change, negative = inhibition is -7.11%. As to `CCOCCCNC(=O)c1cn(CC)c2ccc(S(=O)(=O)N3CCc4ccccc4C3)cc2c1=O`, the activity change, negative = inhibition was 8.54%.

These data come from PubChem BioAssay AID1259415 (National Center for Advancing Translational Sciences (NCATS), 2018).
